The text below walks through data of PubChem BioAssay (NCI).

Compounds without any hit were thinned out: in the full panel of roughly 79,000, 15% have a hit. A number with no mark means an inactive call. Active and inactive are the calls of the source. No stated cut-off is given here; in the data, active means growth inhibition above about 70%; inactive means the rest.

Assay [1] is described as follows: NCI Yeast Anticancer Drug Screen. Data for the rad50 strain (AID 155).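 Further: 0% = growth of vehicle-only cultures of the same strain.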 To be noted: S. cerevisiae rad50 strain growth inhibition; at 50.0 µM; active compounds read high. In outline:
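A DNA repair-deficient yeast mutant serves as the test organism; compound-induced growth inhibition is calculated against vehicle-treated cells.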

Assay [2] is described as follows: NCI Yeast Anticancer Drug Screen. Data for the mec2-1 strain (AID 157). To be noted: S. cerevisiae mec2-1 strain, at 50.0 µM, active compounds read high. An outline of the steps: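 mec2-1 yeast strain, carrying an alteration in DNA damage repair or cell cycle control, was exposed to compounds; growth inhibition was measured relative to vehicle-treated controls.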
Assay [3] is described as follows: NCI Yeast Anticancer Drug Screen. Data for the sgs1 mgt1 strain (AID 161).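 Further: 0% = growth of cultures given vehicle only.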 To be noted: S. cerevisiae sgs1 mgt1 strain, at 50.0 µM, active compounds read high. In outline:
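Yeast cells carrying a defined DNA-repair defect were exposed to test compounds. Growth inhibition was measured relative to vehicle-treated controls.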

A short description of assay [4]: NCI Yeast Anticancer Drug Screen. Data for the cln2 rad14 strain (AID 165).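 Further: 0% = growth equal to vehicle treated cultures.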 To be noted: S. cerevisiae cln2 rad14 strain, at 50.0 µM, active compounds read high. In outline: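 Yeast carrying cln2 and rad14 alterations (cell cycle control and DNA damage repair) were exposed to compounds. Growth inhibition was measured against vehicle-treated controls.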
Assay [5] can be described thus: NCI Yeast Anticancer Drug Screen. Data for the bub3 strain (AID 167). The conditions noted are these: S. cerevisiae bub3 mutant strain, at 50.0 µM, active compounds read high. In outline:
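Inhibition values come from growth of compound-treated mutant yeast normalised to vehicle-treated controls.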

Assay [6] can be described thus: NCI Yeast Anticancer Drug Screen. Data for the mlh1 rad18 strain (AID 175). To be noted: S. cerevisiae mlh1 rad18 strain growth inhibition; at 50.0 µM; active compounds read high. An outline of the steps: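 Growth inhibition of the yeast strain was measured after compound exposure and expressed relative to vehicle-treated controls. The strain carries defined defects in DNA damage repair.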

For `CC(C)(C)[Si](C)(C)OCC1OC(n2cnc3c(N)ncnc32)C(O)C1O` (stereo unspecified), the growth inhibition in assay [1] is -12.4%; in assay [2], -15.2%; in assay [3] it was 4.85%; in assay [4] it was -0.2%; in assay [5], 3.5%; in assay [6], -2.35%.
As for `CC1(C)O[C@H]2Cn3c(c(C#N)c4ccccc43)[C@H]2O1`, the growth inhibition in assay [1] was 11.2%; in assay [2], -38.4%; in assay [3] it was 15.8%; in assay [4] it was -11.1%; in assay [5], 42.1%; in assay [6], -21.2%.
`CSc1sc2ccc(S(=O)(=O)O)cc2[n+]1C`: the growth inhibition was 24.1% in assay [1]; -6.7% in assay [2]; 15.7% in assay [3]; -4.4% in assay [4]; -1.85% in assay [5]; 9.8% in assay [6].
As to `O=C(Nc1nccs1)c1c(O)nc2sccn2c1=O`, the growth inhibition in assay [1] was 8.7%; in assay [2], -33%; in assay [3] it was 18.9%; in assay [4], 22.4%; in assay [5], 14.8%; in assay [6] it was -12.6%.
As for `COc1ccc(C2OC(=O)C(=O)C2=O)cc1OC` (stereo unspecified), the growth inhibition in assay [1] was -25.9%; in assay [2], -25.4%; in assay [3] it was -8.45%; in assay [4] it was -17.4%; in assay [5] it was 8.7%; in assay [6], -8.65%.
Consider `O=[N+]([O-])c1ccc(/C=N/C(/N=C/c2ccc([N+](=O)[O-])cc2)c2ccc([N+](=O)[O-])cc2)cc1`, for which the growth inhibition in assay [1] was 8.05%; in assay [2] it was -6.25%; in assay [3] it was 6.35%; in assay [4], 1.55%; in assay [5], -4.05%; in assay [6] it was 23.9%.
On to `O=S(=O)(O)C(O)c1ccncc1` (stereo unspecified), for which the growth inhibition in assay [1] was -38.2%; in assay [2] it was -41%; in assay [3], -6.15%; in assay [4] it was -1.8%; in assay [5], -4.25%; in assay [6], -22.7%.
Consider `CCN(CC)CC(Oc1ccccc1)C(=O)c1ccccc1` (stereo unspecified), for which the growth inhibition in assay [1] was -10.2%; in assay [2], -15.7%; in assay [3], 4.75%; in assay [4] it was -30.1%; in assay [5], -11.4%; in assay [6], -7.4%.
`OCCN1CCN(C2=Nc3cccnc3Nc3cscc32)CC1`: the growth inhibition in assay [1] is -41.2%; in assay [2], -1.15%; in assay [3] it was -22.6%; in assay [4], -9.75%; in assay [5] it was -5.05%; in assay [6], -8.75%.
For the compound `CC(=O)C(C(=O)C(=O)Nc1cc(Cl)c(Cl)cc1Cl)c1csc(N)n1` (stereo unspecified), the growth inhibition was -14.7% in assay [1]; -9.2% in assay [2]; -1.85% in assay [3]; 7% in assay [4]; -2.5% in assay [5]; -10.6% in assay [6].
`[B-][N+]1(C)CC[N+]([B-])(C)CC1` (stereo unspecified): the growth inhibition was -0.6% in assay [1]; 5.8% in assay [2]; -7% in assay [3]; 16.1% in assay [4]; -5.65% in assay [5]; -11.6% in assay [6].
For the compound `C/C(COC(=O)c1cc(C)nc2ccccc12)=N\O`, the growth inhibition in assay [1] is -22.6%; in assay [2], 17%; in assay [3], -0.65%; in assay [4] it was -20.8%; in assay [5], 21.1%; in assay [6], -11.6%.
Consider `Cc1ccc2snc(C(=O)O)c2c1[N+](=O)[O-]`, for which the growth inhibition is 16.7% in assay [1]; 0.65% in assay [2]; 4.1% in assay [3]; -1.65% in assay [4]; -13.6% in assay [5]; 8.6% in assay [6].
As for `Cc1ccc(SCCN)cc1`, the growth inhibition is 11.8% in assay [1]; 11.9% in assay [2]; -6.3% in assay [3]; 2.35% in assay [4]; -0.35% in assay [5]; -10.2% in assay [6].
Regarding `C=C1C(=O)O[C@@H]2[C@H]1CC[C@H](C)[C@]1(O)CCC(=O)[C@@]21C`, the growth inhibition in assay [1] was -5.3%; in assay [2], -13.6%; in assay [3], 14.2%; in assay [4], 7.85%; in assay [5], -4.75%; in assay [6], 3%.
On to `CCOC(=O)c1ccc(N=c2sc3ccccc3nc2Nc2ccc(C(=O)OCC)cc2)cc1`, for which the growth inhibition in assay [1] was 2.75%; in assay [2], -3.95%; in assay [3] it was -2.05%; in assay [4], 34%; in assay [5] it was 2.3%; in assay [6] it was 10.9%.
As for `CN=C1c2ccccc2C(=O)c2c1c(O)n(-c1ccccc1)c2O`, the growth inhibition is 27.9% in assay [1]; 15.3% in assay [2]; 20.9% in assay [3]; 21.5% in assay [4]; 29.4% in assay [5]; 36.8% in assay [6].
On to `CCOP(=O)(O)C(c1ccccc1)c1ccccc1`, for which the growth inhibition in assay [1] is -2.45%; in assay [2], 7.5%; in assay [3], 3.5%; in assay [4] it was -10.7%; in assay [5] it was 5.3%; in assay [6], 6.85%.
As for `C1=NC(c2ccccc2)=CN(C2CCCCC2)C1(c1ccccc1)C1CCCCC1` (stereo unspecified), the growth inhibition in assay [1] is 97.1% (active); in assay [2], 96.5% (active); in assay [3], 97.2% (active); in assay [4] it was 94.6% (active); in assay [5] it was 95.7% (active); in assay [6] it was 96.5% (active).
In the case of `COC(=O)C1=C(C(=O)OC)C2CCC1O2`, the growth inhibition in assay [1] is -0.5%; in assay [2], -6%; in assay [3] it was -0.4%; in assay [4] it was -11.7%; in assay [5], 8.35%; in assay [6], -17.6%.
In the case of `O=C(CC(c1ccccc1)C(Br)(c1ccccc1)[N+](=O)[O-])c1ccccc1` (stereo unspecified), the growth inhibition in assay [1] is 11.8%; in assay [2], -0.45%; in assay [3], -2.75%; in assay [4], 22.2%; in assay [5] it was -3.4%; in assay [6], -5.8%.
